From PubChem BioAssay AID1490 (National Center for Advancing Translational Sciences (NCATS), 2009)
Values joined by “and” are separate entries in the source; they are usually repeats but may differ in a detail not shown here. Equal values may be shown once. In all, about 310,000 compounds went through this assay and about 11,000 (3.5%) were called active. Roughly 4% stayed inconclusive and do not appear here. For the sample, actives were picked, then their nearest neighbours and some compounds at random. Values without a mark were called inactive. Calls follow the shape of the dose curve; as a rule, active = well fitted inhibition curve with a large enough effect; inconclusive = small, poorly fitted or top-dose-only effect, or another doubt; inactive = no such curve, though single readings can be large or run the other way.

Target: 4'-phosphopantetheinyl transferase ffp (Bacillus subtilis) (UniProt Q9F4F7)
Test: qHTS Assay for Inhibitors of Bacillus subtilis Sfp phosphopantetheinyl transferase (PPTase);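 also: the enzyme is Sfp with the accession as filed and its product quenches rhodamine fluorescence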;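 as to largest response in the series, negative = inhibition: 0% = enzyme reaction without inhibitor and -100% = no enzyme wells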
Conditions: Biochemical Sfp PPTase activity
In short: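 Step 1, compound plus 15 nM Sfp-PPTase, 15 min, room temperature. Step 2, add rhodamine-CoA (5 uM) and BHQ-2-YbbR (12.5 uM). Step 3, read 525/598 nm fluorescence at 0 and 30 min.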
Potency is read from the fitted curve at half-maximal effect.

SMILES | largest response in the series, negative = inhibition | Potency
CCCCCCCCCCOC(=O)Cn1c(COc2cccc(OC)c2)[n+](C)c2ccccc21 |  | 44.7 µM (active)
CC(=O)N1CCCc2cc(S(=O)(=O)N3CCCC(C(=O)N4CCN(c5cccc(Cl)c5)CC4)C3)ccc21 (stereo not given) | -7.31% | 
COC(=O)c1cccc(NS(C)(=O)=O)c1 | 9.77% | 
Cc1ccc(S(=O)(=O)N/N=C\c2cc3c(cc2[N+](=O)[O-])OCO3)cc1 | -17.6% | 
CCOC(=O)Cn1c(=O)n(Cc2ccc(OC)cc2)c(=O)c2cccnc21 | 13% | 
CN(C)/C=C1\C=C(c2ccccc2)OC1=O |  | 20 µM (active)
O=C(Nc1ccccc1C(=O)Nc1ccncc1)c1ccc([N+](=O)[O-])cc1 | 4.06% | 
CC(C)C(=O)NCC(c1cccs1)S(=O)(=O)c1ccc(F)cc1 (stereo not given) | 0.881% | 
COc1ccc(CCCOC(Cn2ccnc2)c2ccc(OC)cc2)cc1 (stereo not given) | 10.3% and -14.1% | 
CC(CCO)Nc1nc2c([nH]1)c(=O)n(C)c(=O)n2C (stereo not given) | 11.2% | 
CC(=O)Nc1ccc(NC(=O)CC2CCCC2)cc1 | 1.03% | 
Cc1cc(=O)[nH]c(N/N=C/c2ccc3c(c2)OCCO3)n1 |  | 56.2 µM (active)
CCN1/C(=C/C(=S)Nc2ccccc2)Sc2ccccc21 |  | 14.1 µM (active)
COc1cccc(CNC(=O)C2CCCN(S(=O)(=O)N3CC(C)CC(C)C3)C2)c1 (stereo not given) | 6.86% | 
Cc1ccc(NC2CCCN(C(=O)CCc3cn[nH]c3)C2)cc1C (stereo not given) | 7.06% | 
COc1cccc(S(=O)(=O)NCc2ccc(C(=O)NCc3ccccn3)cc2)c1 | 12.9% | 
COC(=O)[C@]1(S(=O)(=O)c2ccccc2)C[C@@H]2ON=C(c3ccc(OC)cc3)[C@@H]2C1 | -3.07% | 
CCOc1ccc2nc(SC(CC)C(=O)Nc3cc(C)on3)sc2c1 (stereo not given) | 9.59% | 
CC[C@]1([C@H]2O[C@@H]([C@@H]3O[C@](O)(CO)[C@@H](C)C[C@H]3C)C[C@H]2C)CC[C@@H]([C@]2(C)CC[C@@]3(C[C@@H](O)[C@@H](C)[C@@H]([C@H](C)[C@H](OC)[C@H](C)C(=O)O)O3)O2)O1 | 15.5% | 
Cc1ccc(C)c(NC(=O)CCC(=O)NNC(=O)c2cccs2)c1 | 3.73% | 
NS(=O)(=O)c1ccc(NC(=S)N2CCCC2)cc1 | 13.2% | 
CCn1c(-c2ccoc2C)n[nH]c1=S | 11.6% | 
COc1ccc(CNC(=O)CN(C(=O)c2csnn2)c2cnc3ccccc3c2)cc1 | 15.4% | 
O=C(N/N=C/c1cccc(Br)c1)c1ccc(N2CCCC2=O)cc1 | 2.98% | 
COc1ccccc1NC(=O)CSc1nc2sc(C)c(C)c2c(=O)n1Cc1ccco1 |  | 20 µM (active)
